Active and inactive are the calls of the source. Unless noted, the rule behind the calls is not given here.
Key:
[1] = tested on: XIP peptide (Xip251-270) binding; assay: small-molecule binders of XIP peptide, primary screen, biochemical, small-molecule microarray, fluorescence 635/667 nm, 0.1 µg/mL protein (AID 1182); settings: fluorescent protein binding, 635 nm, higher = more signal, called active from +8 up or from −8 down
XIP peptide (Xip251-270) = assay: small-molecule binders of XIP peptide, primary screen, biochemical, small-molecule microarray, fluorescence 635/667 nm, 0.5 µg/mL protein (AID 1183); settings: small-molecule microarray binding, fluorescence 635 nm; higher = more signal
[2] = Plasmodium falciparum growth inhibition, primary screen, strain 3D7, DAPI fluorescence, 100 nL (AID 1184);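 note: parasites grown inside human red blood cells in medium with human serum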; settings: P. falciparum 3D7 growth, 3 d, higher = more signal
[3] = target: Homeobox protein Hox-A13 (Mus musculus) (UniProt Q62424); assay: inhibitors of HoxA13-DNA binding, primary screen, biochemical, fluorescence polarization, labeled oligonucleotide (AID 1185); settings: 15 min, higher = more signal, called active from +8 up or from −8 down
[4] = inhibitors of hydroxyurea-induced Chk1 phosphorylation, primary screen, imaging, HeLa, phospho-Chk1 antibody, percent positive cells (AID 1186); settings: hydroxyurea-induced phospho-Chk1 immunofluorescence imaging, higher = more signal
[5] = inhibitors of hydroxyurea-induced Chk1 phosphorylation, primary screen, imaging, HeLa, phospho-Chk1 nuclear intensity (AID 1187); settings: hydroxyurea-induced phospho-Chk1 immunofluorescence imaging, higher = more signal

Chain of Homeobox protein Hox-A13 (Mus musculus) (Q62424 whole entry, looked up): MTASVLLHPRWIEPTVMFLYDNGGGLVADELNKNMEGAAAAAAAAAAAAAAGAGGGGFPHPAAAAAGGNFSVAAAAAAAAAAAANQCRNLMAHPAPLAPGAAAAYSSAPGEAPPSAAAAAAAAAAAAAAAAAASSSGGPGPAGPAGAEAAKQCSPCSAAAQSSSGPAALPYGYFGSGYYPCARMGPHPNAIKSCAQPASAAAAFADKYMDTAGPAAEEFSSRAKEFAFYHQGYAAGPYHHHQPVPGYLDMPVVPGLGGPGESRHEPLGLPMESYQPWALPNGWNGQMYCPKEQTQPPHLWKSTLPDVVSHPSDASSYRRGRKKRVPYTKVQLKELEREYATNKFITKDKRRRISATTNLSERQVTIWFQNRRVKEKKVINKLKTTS

| SMILES | composite z-score [1] | composite z-score (XIP peptide (Xip251-270)) | z-score [2] | z-score [3] | z-score [4] | z-score [5] |
| --- | --- | --- | --- | --- | --- | --- |
| CC(C)c1ccc(NN2C(C(O)c3ccc(N(C)C)cc3)C=CC3C(=O)N(c4ccccc4)C(=O)C32)cc1 (centres undefined) | -0.0313 (inactive) | 0.618 | -0.286 | -2.2 (inactive) | 0.148 (inactive) | -0.072 (inactive) |
| Cc1ccc(S[C@]2(C(=O)NCc3ccccc3)CC(=O)N(Cc3ccccc3Cl)[C@@H]2c2ccc(CO)cc2I)cc1 | 0.935 (inactive) | 0.348 | -0.496 | -1.91 (inactive) | 0.0452 (inactive) | 0.0687 (inactive) |
| C=CCC(OC(C)=O)[C@@H]1[C@@H](N(Cc2cccc3ccccc23)C(=O)c2ccc(C)cc2)c2cc(OCCCO)ccc2N1C(=O)Cc1ccc(OC)cc1 (some centres undefined) | -0.262 (inactive) | -0.241 | -0.805 | -0.287 (inactive) | -0.446 (inactive) | -0.126 (inactive) |
| CC(C)(C)N1CC=CC23O[C@@H]4/C=C\CCCOC(=O)C4[C@H]2C(=O)N(CCO)[C@@H]3C1=O (some centres undefined) | -0.0146 (inactive) | 0.368 | -1.38 | -4.95 (inactive) | 0.205 (inactive) | 0.299 (inactive) |
| CC(C)CNC(=O)[C@@H]1c2ccccc2C(=O)N(Cc2cc(C(F)(F)F)cc(C(F)(F)F)c2)[C@H]1c1ccc(CO)cc1 | -0.133 (inactive) | -0.308 | -1.2 | -1.46 (inactive) | -0.236 (inactive) | 0.21 (inactive) |
| CC(=O)Nc1cc(Br)ccc1C(=O)O | 1.16 (inactive) | 0.53 | 1.96 | 0.273 (inactive) | 0.1 (inactive) | 0.0714 (inactive) |
| CC(C)(C)N1CC=CC23O[C@@H]4C=CCOC(=O)[C@@H]4[C@H]2C(=O)N(CCCCCO)[C@@H]3C1=O (some centres undefined) | 0.295 (inactive) | -1.13 | -0.366 | -4.43 (inactive) | 0.241 (inactive) | -0.459 (inactive) |
| CC(=O)C1=CCC(c2ccccc2)N(S(=O)(=O)c2ccc(C)cc2)C1 (centres undefined) | 0.651 (inactive) | 0.473 | -1.33 | -3.89 (inactive) | 0.532 (inactive) | 0.216 (inactive) |
| CCOC(=O)C1=CC[C@@H](c2ccccc2)N(S(=O)(=O)c2ccc(C)cc2)[C@H]1C(=O)OCC | 0.414 (inactive) | -0.404 | -0.799 | -5.23 (inactive) | 0.0256 (inactive) | -0.831 (inactive) |
| CC(=CC1CCCCC1)[C@@H](NC(=O)c1ccc(C(F)(F)F)cc1)c1ccc(-c2ccccc2)cc1 | -0.138 (inactive) | -0.569 | -0.0178 | -1.48 (inactive) | 0.191 (inactive) | 0.498 (inactive) |
| CCCCCN1CC=CC23O[C@@H]4C=CCOC(=O)[C@@H]4[C@H]2C(=O)N(CCCO)[C@@H]3C1=O (some centres undefined) | 0.591 (inactive) | 0.747 | -1.8 | -3.67 (inactive) | 0.679 (inactive) | 0.402 (inactive) |
| [N-]=[N+]=NCc1ccccc1C[C@]1(C(=O)O)N=C(c2ccc(OCCCO)cc2)O[C@H]1c1ccccc1 | 1.06 (inactive) | 0.228 | -0.296 | -5.85 (inactive) | 0.109 (inactive) | 0.0605 (inactive) |
| O=C/C=C/c1ccc2c(c1)OCO2 | -0.316 (inactive) | -0.232 | 0.775 | 1.04 (inactive) | 0.284 (inactive) | 0.774 (inactive) |
| CCCCC=C[C@@H](NC(=O)c1cccs1)c1ccccc1 | -0.0837 (inactive) | -0.513 | -0.414 | -3.05 (inactive) | -0.483 (inactive) | -0.695 (inactive) |
| C=C[C@H](COC(C)=O)N(Cc1ccc(OC(C)=O)c(OC)c1)S(=O)(=O)c1ccc(Br)cc1 | 0.353 (inactive) | 0.713 | 0.371 | -5.58 (inactive) | -0.245 (inactive) | -0.314 (inactive) |
| CCOC(=O)[C@H]1C[C@H]2O[C@@]23C[C@H]1C(=O)N1CCCC1[C@@H]3O[Si](C)(C)C(C)(C)C (some centres undefined) | -0.0593 (inactive) | -0.829 | -0.329 | -5.3 (inactive) | -0.0084 (inactive) | -0.115 (inactive) |
| COc1ccc(CCN2C(=O)[C@@]3(Cc4ccccc42)c2ccccc2C(=O)N(Cc2ccccc2Cl)[C@H]3c2ccc(CO)cc2)cc1 | -0.227 (inactive) | 0.285 | -1.37 | -0.482 (inactive) | -0.214 (inactive) | -0.322 (inactive) |

| SMILES | composite z-score [1] | composite z-score (XIP peptide (Xip251-270)) | z-score [2] | z-score [3] | z-score [4] | z-score [5] |
| --- | --- | --- | --- | --- | --- | --- |
| C=CC[C@@H](OC(=O)Nc1ccc(OC)cc1)c1ccc(O)c2ccccc12 | 1.08 (inactive) | 0.737 | -0.166 | -0.5 (inactive) | 0.311 (inactive) | 0.626 (inactive) |
| Cc1cc(C)c(C(O)C2C=CC3C(=O)N(c4ccccc4)C(=O)C3N2Nc2ccc(C#N)cc2)c(C)c1 (centres undefined) | 1.69 (inactive) | 0.432 | -0.558 | 0.783 (inactive) | 0.0661 (inactive) | 0.0947 (inactive) |
| O=C1O[C@@H](c2ccccc2)[C@@H](c2ccccc2)N2[C@@H](c3ccc(O)cc3)[C@]3(C(=O)Nc4ccc(C#CC5=CCCCC5)cc43)[C@@H](C(=O)O)[C@H]12 | 1.53 (inactive) | 0.327 | 0.202 | -5.46 (inactive) | -0.0372 (inactive) | 0.277 (inactive) |
| COc1ccc([Si](C)(C)[C@H]2[C@H](CCn3cc(CCO)nn3)O[C@@]3(C(=O)N(Cc4ccc(N5CCOC5=O)cc4)c4ccccc43)[C@@H]2C)cc1 | 0.523 (inactive) | 0.866 | -2.38 | -4.22 (inactive) | -1.11 (inactive) | -0.744 (inactive) |
| CC(=O)NCCCC[C@@H]1NC(=O)[C@@H]2C[C@H](C(=O)NCCCCN(C)C)[C@H](c3ccc(O)cc3)N2C1=O | -0.308 (inactive) | -0.208 | 0.101 | -0.795 (inactive) | -0.396 (inactive) | -0.291 (inactive) |
| COCCOC(=O)N1C(=O)[C@@]2(c3cc(C#CCCO)ccc31)[C@H](C(=O)NC[C@H](O)c1ccccc1)[C@H]1C(=O)O[C@H](c3ccccc3)[C@H](c3ccccc3)N1[C@@H]2c1ccc(O)cc1 | -0.246 (inactive) | 0.692 | 0.363 | -3.53 (inactive) | -0.392 (inactive) | -0.542 (inactive) |
| [N-]=[N+]=NCc1ccccc1C[C@@]1(C(=O)N2CCOCC2)N=C(c2ccc(OCCCO)cc2)O[C@@H]1c1ccccc1CN=[N+]=[N-] | 1.16 (inactive) | 0.788 | -2.36 | 0.223 (inactive) | -0.544 (inactive) | -0.629 (inactive) |
| CC(C)N1C(=O)C[C@@](C(=O)NCc2ccccc2)(c2ccc([N+](=O)[O-])cc2)[C@H]1c1ccc(CO)cc1 | 0.168 (inactive) | 0.524 | -0.688 | -1.27 (inactive) | -0.293 (inactive) | -0.128 (inactive) |
| NCCCCCNC(=O)[C@H]1C[C@H]2C(=O)NCC(=O)N2[C@H]1c1cccc(OCCO)c1 | 0.228 (inactive) | 0.781 | 0.222 | -1.68 (inactive) | 0.0838 (inactive) | 0.179 (inactive) |
| COCCCNC(=O)[C@@]1(CCC(=O)OC(C)(C)C)N=C(c2ccc(OCCCO)cc2)O[C@H]1c1ccccc1CN=[N+]=[N-] | 0.748 (inactive) | 0.761 | -1.99 | -5.33 (inactive) | -0.376 (inactive) | -0.101 (inactive) |
| COc1ccc([Si](C)(C)[C@H]2[C@H](CC(=O)N(CCO)Cc3ccccc3)O[C@@]3(C(=O)N(Cc4cccc(N5CCC5=O)c4)c4ccccc43)[C@@H]2C)cc1 | 0.0163 (inactive) | 0.281 | -2.84 | -2.16 (inactive) | -1.46 (inactive) | -1.2 (inactive) |
| CCCCC=C[C@@H](NC(=O)c1ccco1)c1ccccc1 | 0.193 (inactive) | 0.511 | -1.19 | -0.806 (inactive) | -0.164 (inactive) | -0.7 (inactive) |
| COc1ccc([Si](C)(C)[C@@H]2[C@@H](CCn3cc([C@H](O)c4ccccc4)nn3)O[C@]3(C(=O)N(Cc4cccc(N5CCOC5=O)c4)c4ccccc43)[C@H]2C)cc1 | 0.672 (inactive) | 0.168 | -2.33 | -2.64 (inactive) | -0.862 (inactive) | 0.0282 (inactive) |
| C=C(COC)/C(=C/C[C@H](OC(=O)c1ccncc1)c1cccc(OCCO)c1)c1cc(C(=O)OC)ccc1OC | 1.46 (inactive) | 0.153 | -2.96 | -4.05 (inactive) | -0.681 (inactive) | -0.764 (inactive) |
| C=C[C@@H](COC(C)=O)N(Cc1ccc([N+](=O)[O-])cc1)S(=O)(=O)c1ccc(Br)cc1 | 0.13 (inactive) | 0.656 | 0.242 | -3.25 (inactive) | -0.617 (inactive) | -0.411 (inactive) |
| O=C1N(CCS(=O)(=O)c2ccccc2)Cc2ccccc2C[C@]12N=C(c1ccc(OCCCO)cc1)O[C@@H]2c1ccccc1 | 0.194 (inactive) | 0.789 | -2.34 | -2.61 (inactive) | -0.719 (inactive) | -0.709 (inactive) |
| COC(=O)[C@@]1(Cc2ccc(F)cc2)[C@H]2c3cc(C(=O)N4CCCC4)n(Cc4cccc5ccccc45)c3C[C@H]2CN1C(=O)c1ccccc1 | 0.702 (inactive) | 0.0322 | -1.74 | -4.87 (inactive) | -0.704 (inactive) | -0.576 (inactive) |

Reference: PubChem BioAssay
